# Data: paper PMC11062922 (Nature Chemical Biology, 2023)
# Like-named read-outs stand apart in the source and are kept apart here.
# Experiments:
# Set-up in all cases: species or system human, MV4-11 + K-562 + COLO205 + SK-N-BE2 + OVCAR-8
# [1] = tested on: ACAD11; conditions: read-out: apparent Kd, n = 1
# [2] = tested on: MAP2K1; conditions: read-out: apparent Kd; compound concentrations:100 nM and 1000 nM (sheet 'Samples'); n = 1
# [3] = tested on: T1, DJA1; conditions: read-out: apparent Kd, compound concentrations: 100 nM and 1000 nM (sheet 'Samples'), n = 1
# T1 construct: gene DNAJA1
# [4] = tested on: ATR; conditions: read-out: apparent Kd, n = 1
# [5] = tested on: NLK; conditions: read-out: apparent Kd, n = 1
# [6] = tested on: PIK3CA; conditions: read-out: apparent Kd, n = 1
# [7] = tested on: NQO2; conditions: read-out: apparent Kd, compound concentrations: 100 nM and 1000 nM (sheet 'Samples'), n = 1
# [8] = tested on: PRKCB; conditions: read-out: apparent Kd, n = 1
# [9] = tested on: JAK1; conditions: read-out: apparent Kd, n = 1
# [10] = tested on: CDC7; conditions: read-out: apparent Kd, n = 1
# [11] = tested on: CDK6; conditions: read-out: apparent Kd, n = 1
# [12] = tested on: MAP4K1; conditions: read-out: apparent Kd, n = 1
# [13] = tested on: STK26; conditions: read-out: apparent Kd, compound concentrations: 100 nM and 1000 nM (sheet 'Samples'), n = 1
# [14] = tested on: IRAK4; conditions: read-out: apparent Kd; compound concentrations:100 nM and 1000 nM (sheet 'Samples'); n = 1
# [15] = tested on: JAK2; conditions: read-out: apparent Kd; compound concentrations: 100 nM and 1000 nM (sheet 'Samples'), CATDS: 1.8350594186084E-2; n = 1
# [16] = compound concentrations:100 nM and 1000 nM (sheet 'Samples')
smiles,measurement,setting,value
CS(=O)(=O)Nc1ccc(-c2ccnc3[nH]ccc23)cc1 [GSK993273A],potency estimated from few doses,[1]; [16],1.04 µM
same,potency estimated from few doses,[2],1.72 µM
CS(=O)(=O)Nc1cccc(-c2ccc3c(NC(=O)C4CC4)n[nH]c3c2)c1 [SB-742864],potency estimated from few doses,[3]; CATDS: 0.110016860770891,1.63 µM
CNc1cc(-c2ccc3c(N)n[nH]c3c2)nc(N)n1 [GSK2224810A],potency estimated from few doses,[4]; [16],0.814 µM
same,potency estimated from few doses,[5]; [16],1.61 µM
same,potency estimated from few doses,[6]; [16],0.245 µM
c1ccc(-c2n[nH]cc2Nc2ccnc3ccccc23)nc1 [GW694077X],potency estimated from few doses,"[1]; compound concentrations: 100 nM and 1000 nM (sheet 'Samples'), CATDS: 2.4414312635225699E-2",1.6 µM
same,potency estimated from few doses,[7]; CATDS: 2.8699790095599101E-2,0.903 µM
same,potency estimated from few doses,"[6]; compound concentrations: 100 nM and 1000 nM (sheet 'Samples'), CATDS: 4.8537913419409703E-2",0.212 µM
CN(c1ccc(NC(=O)NCCN2CCOCC2)cc1)c1ccnc(Nc2ccc(CS(C)(=O)=O)cc2)n1.Cl [GW830365A],potency estimated from few doses,"[6]; compound concentrations: 100 nM and 1000 nM (sheet 'Samples'), CATDS: 0.11596893366526",0.201 µM
CCn1c(-c2nonc2N)nc2cncc(C(=O)N3CC[C@H](N)C3)c21.Cl [SB-772077-B],potency estimated from few doses,[8]; [16],0.752 µM
CCC(CC)(CC)n1cnc2c(N)ncnc21 [SKF-97620],potency estimated from few doses,"[4]; compound concentrations: 100 nM and 1000 nM (sheet 'Samples'), CATDS: 4.3166992032332097E-2",0.432 µM
same,potency estimated from few doses,"[6]; compound concentrations: 100 nM and 1000 nM (sheet 'Samples'), CATDS: 0.13947400940733601",0.0539 µM
NS(=O)(=O)c1cccc(-c2ccc3c(NC(=O)C4CC4)n[nH]c3c2)c1 [SB-741905],potency estimated from few doses,[3]; CATDS: 0.110749292558391,1.78 µM
same,potency estimated from few doses,"[5]; compound concentrations: 100 nM and 1000 nM (sheet 'Samples'), CATDS: 0.11088369265314001",1.78 µM
same,potency estimated from few doses,"[6]; compound concentrations: 100 nM and 1000 nM (sheet 'Samples'), CATDS: 0.24789463028651901",0.301 µM
Cn1cc(C=C2C(=O)Nc3cccnc32)c2ccccc21 [GW441756X],potency estimated from few doses,"[9]; compound concentrations: 100 nM and 1000 nM (sheet 'Samples'), CATDS: 0.22655128290916701",1.25 µM
Nc1nccc(-c2ccc3c(N)n[nH]c3c2)n1 [GSK1034945A],potency estimated from few doses,[10]; [16],1.42 µM
same,potency estimated from few doses,[11]; [16],2.15 µM
O=C1N=C(NCc2ccccc2Br)S/C1=C\c1ccc2ncccc2c1 [RO4506918-000],potency estimated from few doses,[7]; CATDS: 7.7702899171443504E-2,1.48 µM
CCn1c(-c2nonc2N)nc2cncc(Br)c21 [SB-738004],potency estimated from few doses,[10]; [16],0.655 µM
same,potency estimated from few doses,[8]; [16],1.35 µM
Cl.Nc1nc(-c2ccc3c(c2)C(=Cc2cc(Br)c(O)c(Br)c2)C(=O)N3)cs1 [GW407323A],potency estimated from few doses,"[10]; compound concentrations: 100 nM and 1000 nM (sheet 'Samples'), CATDS: 3.34335879912959E-2",0.903 µM
same,potency estimated from few doses,[7]; CATDS: 3.5438928095243502E-2,0.734 µM
Cn1cc(C2=C(c3c(S(C)=O)n(C)c4ccccc34)C(=O)NC2=O)c2ccccc21 (stereo not shown) [RO0317379-000],potency estimated from few doses,[7]; CATDS: 0.10247036288978301,1.82 µM
Cc1occc1-c1nc(N)c(OC[C@@H](N)Cc2c[nH]c3ccccc23)cc1-c1cc2c(C)n[nH]c2cn1 [GSK1660450B],potency estimated from few doses,[8]; [16],0.126 µM
NS(=O)(=O)c1ccc(NC=C2C(=O)Nc3ccc4ncsc4c32)cc1 [GW589933X],potency estimated from few doses,"[10]; compound concentrations: 100 nM and 1000 nM (sheet 'Samples'), CATDS: 1.6133442669584601E-2",2.2 µM
same,potency estimated from few doses,"[11]; compound concentrations: 100 nM and 1000 nM (sheet 'Samples'), CATDS: 2.1682770776227499E-2",0.765 µM
same,potency estimated from few doses,"[12]; compound concentrations: 100 nM and 1000 nM (sheet 'Samples'), CATDS: 1.8829734427402701E-2",1.19 µM
same,potency estimated from few doses,[13]; CATDS: 5.6823828903644298E-2,0.0943 µM
NS(=O)(=O)c1ccc(N/N=C2\C(=O)Nc3ccc4ncccc4c32)cc1 [GW305178X],potency estimated from few doses,[13]; CATDS: 3.9228488204277198E-2,2.19 µM
COc1ccc(Nc2nccc(NCCNC(=O)Nc3cc(C)ccc3C)n2)cc1 [GSK1379899A],potency estimated from few doses,[3]; CATDS: 4.7532524958751397E-2,1.32 µM
same,potency estimated from few doses,"[6]; compound concentrations: 100 nM and 1000 nM (sheet 'Samples'), CATDS: 0.114925337657843",0.25 µM
NS(=O)(=O)c1ccc(N/C=C2\C(=O)Nc3ccc4ncsc4c32)cc1 [GW297361X],potency estimated from few doses,"[10]; compound concentrations: 100 nM and 1000 nM (sheet 'Samples'), CATDS: 3.3579769325783403E-2",1.33 µM
same,potency estimated from few doses,"[11]; compound concentrations: 100 nM and 1000 nM (sheet 'Samples'), CATDS: 3.48419374837717E-2",1.2 µM
same,potency estimated from few doses,[13]; CATDS: 3.6702057868443203E-2,1.05 µM
Nc1nc(-c2ccc3c(N)n[nH]c3c2)cc(N2CCCC(NC(=O)c3ccccc3)C2)n1 (stereo not shown) [GSK2286775B],potency estimated from few doses,[11]; [16],1.51 µM
same,potency estimated from few doses,[2],1.83 µM
COc1cc[nH]c1/C=C1\C(=O)Nc2ccc(F)c(C#C[C@@H](O)[C@@H](N)[C@@H](C)O)c21 [RO0283120-000],potency estimated from few doses,[11]; [16],1.14 µM
same,potency estimated from few doses,[9]; [16],0.468 µM
same,potency estimated from few doses,[12]; [16],1.06 µM
COc1cc[nH]c1/C=C1\C(=O)Nc2ccc(F)c(I)c21 [RO0281567-000],potency estimated from few doses,[7]; CATDS: 0.103820399985183,1.83 µM
CN[C@H](C#Cc1c(F)ccc2c1/C(=C/c1[nH]ccc1OC)C(=O)N2)CO.Cl [RO0283049-001],potency estimated from few doses,"[11]; compound concentrations: 100 nM and 1000 nM (sheet 'Samples'), CATDS: 1.9484263699736298E-2",2.15 µM
same,potency estimated from few doses,"[9]; compound concentrations: 100 nM and 1000 nM (sheet 'Samples'), CATDS: 9.7447783313560105E-2",0.0497 µM
same,potency estimated from few doses,"[12]; compound concentrations: 100 nM and 1000 nM (sheet 'Samples'), CATDS: 2.1208459408743999E-2",1.46 µM
CNCC1CCn2c(c(C3=C(c4cn(C)c5ccccc45)C(=O)NC3=O)c3ccccc32)C1 (stereo not shown) [RO0318676-000],potency estimated from few doses,"[8]; compound concentrations: 100 nM and 1000 nM (sheet 'Samples'), CATDS: 0.17130797334845299",0.0289 µM
CN(C)c1ccc2c(c1)/C(=C/Nc1ccc(S(N)(=O)=O)cc1)C(=O)N2 [GW416469X],potency estimated from few doses,[3]; CATDS: 7.6568205350202298E-2,1.42 µM
same,potency estimated from few doses,"[6]; compound concentrations: 100 nM and 1000 nM (sheet 'Samples'), CATDS: 0.16808925824439999",0.245 µM
same,potency estimated from few doses,[13]; CATDS: 7.4408225949633894E-2,1.55 µM
O=C(Nc1n[nH]c2nc(-c3ccccc3O)ccc12)C1CC1 [SB-711880],potency estimated from few doses,[14],0.958 µM
COc1cc[nH]c1/C=C1\C(=O)Nc2ccc([N+](=O)[O-])c(N3CC[C@@H](O)C3)c21 [RO0504985-000],potency estimated from few doses,"[9]; compound concentrations: 100 nM and 1000 nM (sheet 'Samples'), CATDS: 3.4351644402230902E-2",1.13 µM
Cl.Cl.NCC(NC(=O)c1cc(-c2ccnc3[nH]ccc23)cs1)c1ccccc1.NCC(NC(=O)c1cc(-c2ccnc3[nH]ccc23)cs1)c1ccccc1 (stereo not shown) [GSK1229959A],potency estimated from few doses,[15],1.23 µM
